Measured values reported in PubChem BioAssay AID488969 (Vanderbilt High Throughput Screening Facility, 2010).
In all, about 110,000 compounds were measured (“z-score”: median about -0.1, highest 2% from about 2 on). The sample holds the highest values, similar compounds and a random draw of the others, so the mix is not that of the screen. Active and inactive are the calls of the source.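 Rule for the calls: active = z-score in the third read window above 3 or below -3; inactive = the rest.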

Molecular target: Metabotropic glutamate receptor 8 (Rattus norvegicus) (UniProt P70579)
Experiment: mGluR8 Gi/Go-coupled signaling modulation – cell-based, rat, thallium flux, HTS, primary screen (AID 488969)
Details: HEK293 rat mGluR8, GIRK (G protein-gated inwardly rectifying potassium channel) thallium flux, FluoZin2; at 10 µM; stronger effect = higher value; submaximal glutamate (EC20) added with thallium

Sequence of Metabotropic glutamate receptor 8 (Rattus norvegicus) (P70579 whole entry, looked up): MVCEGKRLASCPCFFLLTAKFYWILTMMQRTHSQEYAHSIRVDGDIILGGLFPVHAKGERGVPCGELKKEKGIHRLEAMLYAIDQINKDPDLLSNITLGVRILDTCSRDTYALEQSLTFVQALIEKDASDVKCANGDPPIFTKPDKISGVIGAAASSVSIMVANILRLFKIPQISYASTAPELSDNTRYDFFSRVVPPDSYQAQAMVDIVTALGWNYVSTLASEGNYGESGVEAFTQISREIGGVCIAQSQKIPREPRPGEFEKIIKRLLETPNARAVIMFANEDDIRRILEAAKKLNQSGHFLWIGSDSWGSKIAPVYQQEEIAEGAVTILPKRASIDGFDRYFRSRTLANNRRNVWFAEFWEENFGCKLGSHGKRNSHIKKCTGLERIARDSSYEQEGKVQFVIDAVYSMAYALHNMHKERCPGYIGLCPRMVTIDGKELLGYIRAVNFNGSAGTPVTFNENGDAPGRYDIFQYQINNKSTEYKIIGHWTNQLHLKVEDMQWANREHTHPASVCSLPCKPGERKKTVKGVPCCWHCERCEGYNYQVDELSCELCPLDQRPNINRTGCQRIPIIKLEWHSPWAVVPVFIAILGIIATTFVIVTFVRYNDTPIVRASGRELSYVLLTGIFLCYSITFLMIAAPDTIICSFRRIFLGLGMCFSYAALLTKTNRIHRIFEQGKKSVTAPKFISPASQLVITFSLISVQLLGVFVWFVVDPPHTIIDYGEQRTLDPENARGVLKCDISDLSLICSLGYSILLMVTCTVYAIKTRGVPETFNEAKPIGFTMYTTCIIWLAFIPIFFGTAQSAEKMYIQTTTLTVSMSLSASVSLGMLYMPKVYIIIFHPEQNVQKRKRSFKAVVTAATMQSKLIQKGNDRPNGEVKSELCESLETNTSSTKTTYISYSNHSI

SMILES | z-score
Cc1ccsc1/C=N/n1c(-c2ccccn2)n[nH]c1=S | -0.121
CCCn1nnc(NC(=O)COc2ccc(Cl)cc2)n1 | -0.244
Cc1c(Cl)cccc1NC(=S)N1CCN(Cc2ccc3c(c2)OCO3)CC1 | 0.334
CC1CCCN(C(=O)CN2CCN(C(=O)c3ccco3)CC2)C1 (configuration not stated) | 0.124
Cc1ccccc1-c1nc(-c2ccc(NC(=O)c3ccc(Br)o3)cc2)no1 | 0.0114
O=C(O)c1cc(S(=O)(=O)Nc2ccccc2C(=O)O)ccc1O | -0.576
Cc1ccccc1NC(=O)NCCc1nc2ccccc2[nH]1 | -0.0805
CCc1ccccc1NC(=O)CSc1ncn[nH]1 | -0.0941
O=S(=O)(c1cccc(C(F)(F)F)c1)N1CCC(c2cc(-c3cccc4ccccc34)n[nH]2)CC1 | 1.58
COC(=O)Cc1c(C)nc2nc(-c3ccc(OC)cc3)[nH]n2c1=O | -0.0668
O=C(CSc1ncnc2c1cnn2CCc1ccccc1)Nc1cccc(C(F)(F)F)c1 | -0.203
CCOC(=O)c1c(C)oc2ccc(OCC(=O)C(C)(C)C)cc12 | -1.03
O=C(C(=O)N1CCCc2ccccc21)N1CCCc2ccccc21 | 0.0396
O=S(=O)(NCc1ccccn1)c1ccccc1 | -0.362
CCOc1cc2[nH]c(=S)n(CCN3CCCCC3CC)c(=O)c2cc1OCC (configuration not stated) | 1.73
S=C(NCCN1CCOCC1)N/N=C/c1ccccc1 | 0.728
C=C(C)CNC(=S)N/N=C/c1ccc(N2CCOCC2)cc1 | 0.134
CCOc1ccc2[nH]cc(C(=O)N3CCN(C4CCCCC4)CC3)c(=O)c2c1 | -0.123
O=C(CCN1C(=O)c2ccccc2S1(=O)=O)N1CCN(c2ccccc2)CC1 | -0.363
O=C(c1ccccc1)N1CCN(Cc2ccccc2)CC1 | -0.853
COC(=O)c1cnn(-c2cc(Oc3cccc(C)c3)ncn2)c1N | 0.309
CSc1ccc(CCNC(=O)CSc2ccsc2[N+](=O)[O-])cc1 | -0.173
N#Cc1c(N2CCN(C(=O)c3ccccc3)CC2)nc(-c2ccccc2)c2c1CCCC2 | 2.92
Cc1cc(C)nc(/N=C2\NC(=O)CC3C(=O)NCCN23)n1 (configuration not stated) | -0.12

SMILES | z-score
COC(=O)c1ccc(-n2c(C)cc(C(=O)CSc3ccc(NC(C)=O)cc3)c2C)cc1 | 3.5 (active)
COC(=O)c1ccc(N2C(=O)CC(SCCN)C2=O)cc1 (configuration not stated) | -0.299
COCCNC(=O)c1ccc(-n2c(SCc3cc(F)ccc3F)nc3ccccc3c2=O)cc1 | -0.0902
CCCOc1ccc(N2C(=O)CC(N(CCc3ccc(OC)cc3)C(=O)c3cccc(F)c3)C2=O)cc1 (configuration not stated) | -0.214
CCCCc1ccc(Nc2ncnc3nc[nH]c23)cc1 | 2.82
CN1CCN(CCCNC(=O)c2ccc3c(c2)N(Cc2ccccc2)CCS3)CC1 | 0.775
Cc1ccc(S(=O)(=O)c2c(C)cc(C)nc2Cl)c(C)c1 | 4.41 (active)
CCOc1ccc(NC(=O)CSc2nnc(CCNC(=O)c3ccc(OC)cc3)n2CC)cc1 | -0.0739
CCN1C(=O)c2cccc3cccc1c23 | -0.389
O=C(Nc1nc(=O)c2ccccc2s1)c1ccc(Cl)cc1 | 14.9 (active)
Nc1cc(=O)nc(SCC(=O)N(C2CCCCC2)C2CCCCC2)n1-c1ccccc1 | -0.245
CC1CCc2c(C(=O)Nc3nccs3)csc2C1 (configuration not stated) | -0.208
Cc1sc(NC(=O)c2ccc(Br)s2)c(C(N)=O)c1C | 0.0217
COc1ccccc1/C=C/C(=O)NC(=S)Nc1ccc(S(=O)(=O)N(C)c2ccccc2)cc1 | 0.119
Cc1cc(NCCCN(C)C)n2nc(-c3cccs3)cc2n1 | -0.0105
CCS(=O)(=O)NCCc1csc(-c2ccccc2)n1 | -0.276
CCN(c1ccccc1)S(=O)(=O)c1ccc(C(=O)Oc2ccc(C(C)=O)cc2)cc1 | -0.819
CCCN1C(=O)/C(=C/c2ccco2)SC1=Nc1ccc(OC)cc1 | -0.105
CC(C)NC(=O)C1CCN(C(=O)C(C(=O)c2ccccc2)n2cc(Cl)ccc2=O)CC1 (configuration not stated) | 0.609
CNC(=O)CN1C(=O)CSc2ncccc21 | 0.227
Cc1ccc(-n2[nH]c(C)c(C=Nc3ccc(S(=O)(=O)Nc4nccs4)cc3)c2=O)cc1 | -0.363
O=C(CCCC(=O)NC1CCCC1)NC1CCCC1 | -0.0851
Cc1nc(NCCCO)c(C#N)c2c1COC(C)(C)C2 | 1.53
O=C(Cn1[nH]c(=O)c2ccccc2c1=O)NC1CCCCCC1 | 0.0122

SMILES | z-score
COc1ccc(C(=O)NN(c2ccccc2)c2ccccc2)cc1 | -0.0602
CC1CCN(C(=O)CSc2nc3ccccc3c(=O)n2Cc2ccc3c(c2)OCO3)CC1 | 2.16
CCN1CCCC1Cn1cnc2c([nH]c3cc(OC)ccc32)c1=O (configuration not stated) | -0.271
COc1cc(CNC2CCCCCC2)cc(OC)c1O | 0.176
CC(C)CCNC(=O)CSc1nc2ccsc2c(=O)n1NC(=O)c1ccccc1 | -0.0204
CSc1ccccc1NC(=O)CN(c1ccccc1Br)S(C)(=O)=O | 2.04
CCN(CC)S(=O)(=O)c1cc(C(=O)OCC(=O)NC2CCCc3ccccc32)ccc1C (configuration not stated) | -0.154
Cc1cccc(N2CCN(C(=O)Cn3nc(Cc4ccncc4)c4ccccc4c3=O)CC2)c1C | -0.488
O=C(CN1CCCCCCC1)N/N=C/c1ccc(F)cc1F | -0.63
COc1ccc2nc(N3C(=O)/C(=C/c4ccc(Cl)cc4)NC3=S)sc2c1 | 6.84 (active)
O=C1c2cccc3cccc(c23)C(=O)N1c1ccc2ncccc2c1 | -0.261
COc1ccc(CN(C)CC(=O)NC(=O)NCc2ccccc2)cc1OC | 5.52 (active)
COc1ccc(Cl)cc1NC(=O)c1ccco1 | -0.426
CC1(c2ccccc2)CC(C)(C)N(C(=O)CSc2nnc(N)s2)c2ccccc21 (configuration not stated) | -0.521
Cc1cc(NS(=O)(=O)c2ccc(NC(=O)c3oc4ccccc4c3C)cc2)no1 | 0.155
CC1Oc2ccccc2N(CC(=O)NCCc2ccccc2)C1=O (configuration not stated) | 2.08
O=C(CSc1nnc(-c2ccc(OC(F)F)cc2)o1)NC(=O)NCc1ccco1 | -0.253
O=C1/C(=C/c2ccc(N3CCCC3)cc2)NC(=S)N1C1CC1 | 2.85
Cc1cc(N2CCCCC2)nc2ccc(NC(=O)c3ccc(Br)o3)cc12 | -1.58
COc1ccc2nc(Nc3nc4cc5c(cc4s3)OCO5)sc2c1 | 0.175
O=S(=O)(c1ccc(F)cc1)N1CCN(c2ncnc3c2cnn3-c2ccccc2)CC1 | 2.11
O=c1c(O)c(-c2ccc3c(c2)OCO3)oc2ccccc12 | -0.981
Cc1ccc(S(=O)(=O)N(C)C)cc1NC(=O)COC(=O)CCC(=O)c1ccc(F)cc1 | -0.39
Cc1onc(-c2ccccc2Cl)c1C(=O)NC1CCS(=O)(=O)C1 (configuration not stated) | -0.0472

SMILES | z-score
CC(=O)Nc1c(C(=O)N2CCOCC2)cnn1-c1ccc(C)c(C)c1 | -0.0497
Cc1ccccc1-c1nc(CN2CCCC(C(=O)NCCCN3CCOCC3)C2)c(C)o1 (configuration not stated) | -0.359
Brc1ccc2[nH]c3c(N4CCc5ccccc5C4)ncnc3c2c1 | -0.00372
CCOc1c2ccc(C(=O)NCc3cc(C(F)(F)F)cc(C(F)(F)F)c3)cc2nn1C | 0.112
Cc1ccccc1CSCC(=O)Nc1c(C)n(C)n(-c2ccccc2)c1=O | -0.0609
CCN(/N=C/c1cccs1)c1cc(=O)n(C)c(=O)[nH]1 | -0.0804
O=C(CSC(=S)N1CCOCC1)Nc1nc(=O)c2ccccc2s1 | 0.0572
COc1ccc(NC(=O)CN(c2ccc(C)cc2)S(=O)(=O)c2c(C)nn(C)c2C)cc1OC | -0.248
CSc1cccc(NC(=O)CN(c2cccc(C)c2)S(C)(=O)=O)c1 | 0.00929
Cc1cc2c(cc1C)C(c1ccccc1Br)CC(=O)N2 (configuration not stated) | 0.617
Cc1ccccc1NC(=S)NCc1cccn1C | -0.488
C=C(C)C1CC=C(C)/C(=N/NC(=O)CNc2ccc(OCC)cc2)C1 (configuration not stated) | 1.99
Cc1ccc(/C=C/C(=O)c2ccccc(=O)c2O)cc1C | 5.65 (active)
CCCOc1ccc(C(=O)NNC(=S)NC(=O)CC)cc1 | 3.01 (active)
CC(C)(C)CC(C)(C)NC1=CC(=O)OC12CCCCC2 | -0.189
CCC(CCC(=O)Nc1ccc(S(N)(=O)=O)cc1)C(=O)O (configuration not stated) | 0.735
CN(C)/C=N/C(=S)Nc1ccccc1F | 0.0261
CC1=C(C(=O)OC(C)C)C(c2cccs2)C(C(=O)OC(C)C)=C(C)N1 | -0.281
CCSC1=N/C(=C\c2ccc(OC)cc2)C(=O)N1 | -0.286
COc1cc(NS(=O)(=O)c2ccc(Br)s2)cc(OC)c1 | 0.398
Cc1ccc(-c2cc(-c3ccccc3C)[nH]n2)c(O)c1 | -0.115
CC1CCC(NC(=O)Nc2cccs2)CC1 (configuration not stated) | 0.643
Cc1cccc(Nc2nnc(SCC3CCCCO3)s2)c1C (configuration not stated) | -0.0272
COc1ccc(/C=N/Nc2snc(SC)c2C#N)cc1OC | 0.407

SMILES | z-score
Cc1ccc(-c2cnc(NC(=O)CCC(=O)N3CCCCC3)n2C)cc1 | 4.3 (active)
CC(=O)CCc1ccc2oc(C(=O)O)c(C)c2c1 | -0.497
O=c1[nH]c2ccc(Cl)cc2c(-c2ccccc2)c1N1CCN(CCO)CC1 | 0.464
CCCCN1C(=O)c2ccccc2C1C(=O)NC1CCCC1 (configuration not stated) | 3.2 (active)
CCOC(=O)/C=C1\CC(=O)Nc2cc(C)c(C)cc2N1 | 0.197
O=C(NCCCN1CCCCC1)c1ccc2c(=O)n(CCc3ccccc3)c(=O)[nH]c2c1 | 1.16
Cc1ccc(C2(CC(=O)N3CCCC3)CCOC(C(C)C)C2)cc1 (configuration not stated) | -0.0604
CCCN(Cc1ccc(N(CC)CC)cc1)CC1CC1 | 2.1
O=C(COc1cc(O)c2c(=O)cc(-c3ccccc3)oc2c1)c1ccccc1 | 0.0143
COc1ccc(CC(=O)NNC(=S)Nc2ccccc2)cc1Br | 0.376
C=CCN(c1ccc(C(=O)NCCc2ccccc2)cc1)S(C)(=O)=O | -0.00787
CCN1CCCC1CNC(=O)C(=O)Nc1ccccc1OC (configuration not stated) | 0.00956
O=S(=O)(Nc1ccccc1N1CCCCC1)c1ccc(Cl)s1 | 3.45 (active)
COCCSc1nnc(-c2cccc(C#N)c2)n1C | 2.31
COc1cc(OC)cc(C(=O)Nc2nc(-c3ccccc3)c(-c3ccccc3)o2)c1 | 3.64 (active)
O=C(NC(=S)Nc1ccc(N2CCCCC2)c(Cl)c1)c1ccc2c(c1)OCCO2 | 0.126
CCN=c1scc(C)n1/N=C/c1ccsc1 | -0.0195
COC(=O)c1ccc(CSc2nnc(Nc3ccc(OC)cc3)s2)o1 | 0.755
CC1(C)Cc2nc3[nH]c(=S)n(-c4ccccc4)c(=O)c3cc2CO1 | -0.126
CCc1ccc(S(=O)(=O)N(C(=O)c2ccncc2)c2ccc(OC(=O)c3ccncc3)cc2)cc1 | -0.659
Cc1cc(NC(=O)c2cccc(S(=O)(=O)N3CCCCCC3)c2)no1 | 0.223
